# In the supplement of paper PMC8728848:
# About 410 targets per protein were measured; listed, in parts, are those with the strongest signals and a random draw of the rest.
# How the values were obtained:
# Test in all cases: glycan array binding signal (z-score within array); higher = stronger binding
# Details in all cases: glycan notation: IUPAC condensed, linker removed
# Gal3S6S(b1-4)GlcNAc = biological target: Gal3S6S(b1-4)GlcNAc
# How it was run: (§1)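 Glycan array binding is given as a within-array Z-score, which can be read as non-binding when negative. The arrays, 3228 of them, came from the Consortium for Functional Glycomics database and were retained only where the protein sequence was available. Z-scores were averaged across arrays of the same protein sequence at different concentrations or buffers and across linkers.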
# GalNAc(a1-3)GalNAc = biological target: GalNAc(a1-3)GalNAc
# How it was run: as §1
# GalNAc(b1-4)Gal(b1-4)Glc = biological target: GalNAc(b1-4)Gal(b1-4)Glc
# How it was run: as §1
# GalNAc3S(b1-4)GlcNAc = biological target: GalNAc3S(b1-4)GlcNAc
# How it was run: as §1
# GalNAc3S(b1-4)GlcNAc3S = biological target: GalNAc3S(b1-4)GlcNAc3S
# How it was run: as §1
# [1] = biological target: GalNAc3S(b1-4)[Fuc(a1-3)]GlcNAc
# How it was run: as §1
# [2] = biological target: GlcNAc(a1-4)Gal(b1-4)GlcNAc(b1-3)Gal(b1-4)GlcNAc
# How it was run: as §1
# [3] = biological target: GlcNAc(a1-4)Gal(b1-4)GlcNAc(b1-3)Gal(b1-4)[Fuc(a1-3)]GlcNAc(b1-3)Gal(b1-4)[Fuc(a1-3)]GlcNAc
# How it was run: as §1
# [4] = biological target: GlcNAc(b1-2)Man(a1-3)[GlcNAc(b1-2)Man(a1-6)]Man(b1-4)GlcNAc(b1-4)GlcNAc
# How it was run: as §1
# [5] = biological target: GlcNAc(b1-2)[GlcNAc(b1-4)]Man(a1-3)[GlcNAc(b1-2)Man(a1-6)]Man(b1-4)GlcNAc(b1-4)GlcNAc
# How it was run: as §1
# GlcNAc(b1-3)Gal = biological target: GlcNAc(b1-3)Gal
# How it was run: as §1
# [6] = biological target: GlcNAc(b1-3)Gal(b1-4)GlcNAc(b1-2)Man(a1-3)[GlcNAc(b1-3)Gal(b1-4)GlcNAc(b1-2)Man(a1-6)]Man(b1-4)GlcNAc(b1-4)[Fuc(a1-6)]GlcNAc
# How it was run: as §1
# [7] = biological target: GlcNAc6S(b1-3)Gal(b1-4)GlcNAc
# How it was run: as §1
# Kdn(a2-3)Gal(b1-3)GalNAc = biological target: Kdn(a2-3)Gal(b1-3)GalNAc
# How it was run: as §1
# [8] = biological target: Man(a1-2)Man(a1-3)[Man(a1-2)Man(a1-6)]Man(a1-6)[Man(a1-3)[Man(a1-6)]Man(a1-6)]Man(b1-4)GlcNAc(b1-4)GlcNAc
# How it was run: as §1
# [9] = biological target: Man(a1-2)Man(a1-3)[Man(a1-6)]Man(a1-6)[Man(a1-2)Man(a1-3)]Man(b1-4)GlcNAc(b1-4)GlcNAc
# How it was run: as §1
# [10] = biological target: Man(a1-2)Man(a1-6)[Man(a1-3)]Man(a1-6)[Man(a1-2)Man(a1-2)Man(a1-3)]Man
# How it was run: as §1
# [11] = biological target: Man(a1-2)Man(a1-6)[Man(a1-3)]Man(a1-6)[Man(a1-2)Man(a1-2)Man(a1-3)]Man(b1-4)GlcNAc(b1-4)GlcNAc
# How it was run: as §1
# [12] = biological target: Man(a1-3)[Man(a1-6)]Man(a1-6)[Man(a1-2)Man(a1-3)]Man(b1-4)GlcNAc(b1-4)GlcNAc
# How it was run: as §1
# [13] = biological target: Man(a1-3)[Man(a1-6)]Man(a1-6)[Man(a1-3)]Man(b1-4)GlcNAc(b1-4)GlcNAc
# How it was run: as §1
# [14] = biological target: Man(a1-3)[Man(a1-6)]Man(b1-4)GlcNAc(b1-4)GlcNAc
# How it was run: as §1
# [15] = biological target: Neu5Ac(a2-3)Gal(b1-3)GlcNAc(b1-3)Gal(b1-3)GlcNAc
# How it was run: as §1
# [16] = biological target: Neu5Ac(a2-3)Gal(b1-3)[Fuc(a1-4)]GlcNAc
# How it was run: as §1
# [17] = biological target: Neu5Ac(a2-3)Gal(b1-3)[Fuc(a1-4)]GlcNAc(b1-3)Gal(b1-4)[Fuc(a1-3)]GlcNAc
# How it was run: as §1
# [18] = biological target: Neu5Ac(a2-3)Gal(b1-3)[Neu5Ac(a2-3)Gal(b1-4)]GlcNAc
# How it was run: as §1
# [19] = biological target: Neu5Ac(a2-6)Gal(b1-4)GlcNAc(b1-2)Man(a1-3)[GlcNAc(b1-2)Man(a1-6)]Man(b1-4)GlcNAc(b1-4)GlcNAc
# How it was run: as §1
# [20] = biological target: Neu5Ac(a2-6)Gal(b1-4)GlcNAc(b1-2)Man(a1-3)[Neu5Ac(a2-6)Gal(b1-4)GlcNAc(b1-2)Man(a1-6)]Man(b1-4)GlcNAc(b1-4)[Fuc(a1-6)]GlcNAc
# How it was run: as §1
# [21] = biological target: Neu5Gc(a2-8)Neu5Gc(a2-3)Gal(b1-4)GlcNAc
# How it was run: as §1
# [22] = biological target: Neu5Gc(a2-8)Neu5Gc(a2-3)Gal(b1-4)GlcNAc(b1-3)Gal(b1-4)GlcNAc
# How it was run: as §1
# [23] = biological target: Neu5Gc(a2-8)Neu5Gc(a2-6)Gal(b1-4)GlcNAc
# How it was run: as §1
# [24] = biological target: Neu5Gc(b2-6)Gal(b1-4)GlcNAc
# How it was run: as §1
binder,measurement,setting,value
AMA (Arum maculatun) (protein) MAKLLLLLLLPAIVGLAVPRSAAAVGSNYMLSGETLNTDGRLTNGELTLIMQVDCNLVLYHGGWQSNTANNGRDCKLTLTDFGELVIKSGTGSTVWSSGSKQSMKGNYAAVVHPEGRLVIYGPSVFKINPSGAGLNGLPLRNIPLTNNMLFSGQVLYGDGTLSARNHKLVMQGDCNMVLYGGKYGWQSNTHGNGKYCFAMLTHKGELVIRDDDFKSVWSSKSSSKQGDYVFILQDDSLAIIYGPAVFSTGSKKMISMVTN,glycan array binding signal (z-score),Gal3S6S(b1-4)GlcNAc,-0.213
same,glycan array binding signal (z-score),GalNAc(a1-3)GalNAc,-0.209
same,glycan array binding signal (z-score),GalNAc(b1-4)Gal(b1-4)Glc,-0.203
same,glycan array binding signal (z-score),GalNAc3S(b1-4)GlcNAc,-0.22
same,glycan array binding signal (z-score),GalNAc3S(b1-4)GlcNAc3S,-0.217
same,glycan array binding signal (z-score),[1],-0.216
same,glycan array binding signal (z-score),[2],-0.205
same,glycan array binding signal (z-score),[3],-0.201
same,glycan array binding signal (z-score),[4],6.01
same,glycan array binding signal (z-score),[5],7.69
same,glycan array binding signal (z-score),GlcNAc(b1-3)Gal,-0.211
same,glycan array binding signal (z-score),[6],2.21
same,glycan array binding signal (z-score),[7],-0.202
same,glycan array binding signal (z-score),Kdn(a2-3)Gal(b1-3)GalNAc,-0.207
same,glycan array binding signal (z-score),[8],3.87
same,glycan array binding signal (z-score),[9],3.3
same,glycan array binding signal (z-score),[10],-0.213
same,glycan array binding signal (z-score),[11],4.91
same,glycan array binding signal (z-score),[12],8.56
same,glycan array binding signal (z-score),[13],4.09
same,glycan array binding signal (z-score),[14],3.64
same,glycan array binding signal (z-score),[15],-0.204
same,glycan array binding signal (z-score),[16],-0.218
same,glycan array binding signal (z-score),[17],-0.226
same,glycan array binding signal (z-score),[18],0.441
same,glycan array binding signal (z-score),[19],0.845
same,glycan array binding signal (z-score),[20],0.863
same,glycan array binding signal (z-score),[21],-0.22
same,glycan array binding signal (z-score),[22],-0.215
same,glycan array binding signal (z-score),[23],-0.211
same,glycan array binding signal (z-score),[24],-0.21
